The source of these data is publication PMC7862700, “An all-to-all approach to the identification of sequence-specific readers for epigenetic DNA modifications on cytosine”.

Common to all, as to assay: DAPPL (digital affinity profiling via proximity ligation, sequencing); 10 mM Tris-HCl pH 7.5, 50 mM NaCl, 1 mM DTT, 4% glycerol, room temperature, 30 min; GST-TFs on glutathione beads, 16-mer random dsDNA library, 0.1% formaldehyde crosslink after washing; high values mean tight binding
In one assay the target is T1, FLI1 (Homo sapiens, UniProt Q01543 1-452).
T1 sequence: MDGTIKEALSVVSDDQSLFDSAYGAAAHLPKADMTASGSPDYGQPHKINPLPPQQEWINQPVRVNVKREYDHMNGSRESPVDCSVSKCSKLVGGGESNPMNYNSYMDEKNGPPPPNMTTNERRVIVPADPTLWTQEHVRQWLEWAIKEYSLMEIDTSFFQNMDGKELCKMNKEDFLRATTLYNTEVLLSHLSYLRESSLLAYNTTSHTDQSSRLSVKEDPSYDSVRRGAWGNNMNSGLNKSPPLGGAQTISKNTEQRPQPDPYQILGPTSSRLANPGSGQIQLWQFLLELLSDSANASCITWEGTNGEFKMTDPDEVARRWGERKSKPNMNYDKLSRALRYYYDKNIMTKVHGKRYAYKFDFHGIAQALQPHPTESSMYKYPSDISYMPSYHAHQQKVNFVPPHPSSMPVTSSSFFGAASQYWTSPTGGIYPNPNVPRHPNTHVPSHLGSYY
The conditions noted are these: protein: recombinant; tags: N-terminal GST; dsDNA, one strand shown. In a few lines: (§1)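 Pools were built from human transcription factors expressed in yeast as GST fusions, captured on glutathione beads and DNA-barcoded, along with a tag-only sample. Incubation with 200 nmole of a 16-mer random double-stranded DNA library lasted 30 min at room temperature in Tris/NaCl/DTT/glycerol buffer, and was followed by washing, 0.1% formaldehyde crosslinking, proximity ligation, PCR amplification and Illumina NextSeq500 sequencing. Binding signal is the quotient of each hexamer's read frequency for a factor and its frequency for the tag-only sample.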

The next assay deals with T2, ELK1 (Homo sapiens, UniProt P19419 1-428).
T2 sequence: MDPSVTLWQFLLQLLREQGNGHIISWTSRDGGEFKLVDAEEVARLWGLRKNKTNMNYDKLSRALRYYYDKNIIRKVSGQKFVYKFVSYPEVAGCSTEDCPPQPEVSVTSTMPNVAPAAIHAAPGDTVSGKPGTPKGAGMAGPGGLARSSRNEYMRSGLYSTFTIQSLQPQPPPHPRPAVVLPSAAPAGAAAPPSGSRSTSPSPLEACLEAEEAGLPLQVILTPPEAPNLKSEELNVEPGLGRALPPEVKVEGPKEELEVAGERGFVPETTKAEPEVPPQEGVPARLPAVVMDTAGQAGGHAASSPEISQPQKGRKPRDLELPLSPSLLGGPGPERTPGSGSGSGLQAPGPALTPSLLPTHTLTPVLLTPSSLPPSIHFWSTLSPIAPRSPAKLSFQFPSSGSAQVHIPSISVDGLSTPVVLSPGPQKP
The note with it: protein: recombinant; tags: N-terminal GST; dsDNA, one strand shown. In a few lines:
as §1

For the next assay, the target named is T3, GABPA (Homo sapiens, UniProt Q06546 1-454).
T3 sequence: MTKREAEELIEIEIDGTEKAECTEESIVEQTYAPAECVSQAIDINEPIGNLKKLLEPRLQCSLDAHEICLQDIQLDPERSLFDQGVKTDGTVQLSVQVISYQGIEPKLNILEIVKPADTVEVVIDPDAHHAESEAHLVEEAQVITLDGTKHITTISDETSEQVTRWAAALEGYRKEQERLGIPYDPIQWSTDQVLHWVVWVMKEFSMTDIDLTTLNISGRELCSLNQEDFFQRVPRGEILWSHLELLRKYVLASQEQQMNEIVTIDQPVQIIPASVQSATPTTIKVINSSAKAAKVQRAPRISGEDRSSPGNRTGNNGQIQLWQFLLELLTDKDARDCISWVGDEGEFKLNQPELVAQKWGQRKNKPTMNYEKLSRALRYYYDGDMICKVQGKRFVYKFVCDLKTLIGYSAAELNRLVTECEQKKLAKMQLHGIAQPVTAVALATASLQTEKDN
The conditions noted are these: protein: recombinant; tags: N-terminal GST; dsDNA, one strand shown. In a few lines:
as §1

A further assay deals with T4, ERG (Homo sapiens, UniProt P11308 1-479).
T4 sequence: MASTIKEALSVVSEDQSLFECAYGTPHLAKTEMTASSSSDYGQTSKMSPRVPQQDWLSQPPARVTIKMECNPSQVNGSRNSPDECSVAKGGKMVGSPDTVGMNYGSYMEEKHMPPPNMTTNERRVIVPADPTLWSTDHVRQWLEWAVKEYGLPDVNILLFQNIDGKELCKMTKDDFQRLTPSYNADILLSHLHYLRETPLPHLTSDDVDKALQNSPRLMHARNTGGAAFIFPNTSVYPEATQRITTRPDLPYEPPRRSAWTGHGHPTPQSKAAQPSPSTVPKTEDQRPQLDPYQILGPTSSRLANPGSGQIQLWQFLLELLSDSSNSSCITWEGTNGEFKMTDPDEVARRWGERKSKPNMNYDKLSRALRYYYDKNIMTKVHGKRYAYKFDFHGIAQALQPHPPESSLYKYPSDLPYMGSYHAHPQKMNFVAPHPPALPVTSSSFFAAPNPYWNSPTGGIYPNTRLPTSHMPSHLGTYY
The conditions noted are these: protein: recombinant; tags: N-terminal GST; dsDNA, one strand shown. An outline of the steps:
as §1

A further assay deals with ELF1 (Homo sapiens, UniProt P32519 1-619). The note with it: protein: recombinant; tags: N-terminal GST; dsDNA, one strand shown. In a few lines: as §1
Another assay deals with T5, EHF (Homo sapiens, UniProt Q9NZC4 1-300).
T5 sequence: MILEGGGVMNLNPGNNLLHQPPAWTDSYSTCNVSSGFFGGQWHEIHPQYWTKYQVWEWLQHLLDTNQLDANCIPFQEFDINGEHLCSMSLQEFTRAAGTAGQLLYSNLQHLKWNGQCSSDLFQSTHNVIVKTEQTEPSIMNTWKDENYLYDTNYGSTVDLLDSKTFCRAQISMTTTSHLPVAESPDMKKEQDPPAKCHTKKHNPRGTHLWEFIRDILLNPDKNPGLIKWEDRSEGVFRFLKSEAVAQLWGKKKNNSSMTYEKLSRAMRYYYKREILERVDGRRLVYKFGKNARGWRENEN
The conditions noted are these: protein: recombinant; tags: N-terminal GST; dsDNA, one strand shown. In a few lines:
as §1

For a further assay, the target named is SPI1 (Homo sapiens, UniProt P17947 1-270). The note with it: protein: recombinant; tags: N-terminal GST; dsDNA, one strand shown. An outline of the steps: as §1
The target in a further assay is SPIB (Homo sapiens, UniProt Q01892 1-262). The note with it: protein: recombinant; tags: N-terminal GST; dsDNA, one strand shown. In a few lines:
as §1

A further assay addresses T6, ELK3 (Homo sapiens, UniProt P41970 1-407).
T6 sequence: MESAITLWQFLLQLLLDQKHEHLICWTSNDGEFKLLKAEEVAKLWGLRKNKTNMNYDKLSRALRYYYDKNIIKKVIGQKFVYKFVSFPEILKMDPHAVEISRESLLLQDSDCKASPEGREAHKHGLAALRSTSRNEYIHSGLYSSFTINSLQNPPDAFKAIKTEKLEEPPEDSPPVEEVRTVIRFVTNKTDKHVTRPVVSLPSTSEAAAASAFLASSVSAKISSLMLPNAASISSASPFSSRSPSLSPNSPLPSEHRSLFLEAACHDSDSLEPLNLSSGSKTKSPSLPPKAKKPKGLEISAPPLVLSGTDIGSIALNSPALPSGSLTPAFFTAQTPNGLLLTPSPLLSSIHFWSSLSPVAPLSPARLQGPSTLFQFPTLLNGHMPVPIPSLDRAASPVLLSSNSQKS
The conditions noted are these: protein: recombinant; tags: N-terminal GST; dsDNA, one strand shown. In a few lines:
as §1

Another assay has as its target T7, FEV (Homo sapiens, UniProt Q99581 1-238).
T7 sequence: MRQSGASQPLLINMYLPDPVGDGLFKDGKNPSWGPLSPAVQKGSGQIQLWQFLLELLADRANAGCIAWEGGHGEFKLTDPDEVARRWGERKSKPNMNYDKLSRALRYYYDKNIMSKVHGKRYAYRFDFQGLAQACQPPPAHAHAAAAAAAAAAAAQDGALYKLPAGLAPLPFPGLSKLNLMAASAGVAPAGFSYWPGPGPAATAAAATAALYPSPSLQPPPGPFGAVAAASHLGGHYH
The conditions noted are these: protein: recombinant; tags: N-terminal GST; dsDNA, one strand shown. In a few lines: as §1

Another assay has as its target ETV5 (Homo sapiens, UniProt P41161 1-510). The conditions noted are these: protein: recombinant; tags: N-terminal GST; dsDNA, one strand shown. In a few lines:
as §1

The target in another assay is HSF1 (Homo sapiens, UniProt Q00613 1-529). The conditions noted are these: protein: recombinant; tags: N-terminal GST; chain copies: 3; dsDNA, one strand shown. An outline of the steps:
as §1

In a further assay the target is T8, SPIC (Homo sapiens, UniProt Q8N5J4 1-248).
T8 sequence: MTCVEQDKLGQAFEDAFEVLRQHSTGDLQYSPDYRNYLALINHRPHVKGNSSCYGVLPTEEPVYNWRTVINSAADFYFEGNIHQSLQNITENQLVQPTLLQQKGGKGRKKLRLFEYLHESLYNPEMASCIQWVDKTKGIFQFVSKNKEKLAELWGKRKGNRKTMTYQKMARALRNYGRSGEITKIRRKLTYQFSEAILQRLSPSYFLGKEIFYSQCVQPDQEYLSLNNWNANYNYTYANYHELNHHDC
The conditions noted are these: protein: recombinant; tags: N-terminal GST; dsDNA, one strand shown. An outline of the steps: as §1

The target of a further assay is ELF4 (Homo sapiens, UniProt Q99607 1-663). The note with it: protein: recombinant; tags: N-terminal GST; dsDNA, one strand shown. In a few lines: as §1
A further assay deals with T9, ELK4 (Homo sapiens, UniProt P28324-2 1-405).
T9 sequence: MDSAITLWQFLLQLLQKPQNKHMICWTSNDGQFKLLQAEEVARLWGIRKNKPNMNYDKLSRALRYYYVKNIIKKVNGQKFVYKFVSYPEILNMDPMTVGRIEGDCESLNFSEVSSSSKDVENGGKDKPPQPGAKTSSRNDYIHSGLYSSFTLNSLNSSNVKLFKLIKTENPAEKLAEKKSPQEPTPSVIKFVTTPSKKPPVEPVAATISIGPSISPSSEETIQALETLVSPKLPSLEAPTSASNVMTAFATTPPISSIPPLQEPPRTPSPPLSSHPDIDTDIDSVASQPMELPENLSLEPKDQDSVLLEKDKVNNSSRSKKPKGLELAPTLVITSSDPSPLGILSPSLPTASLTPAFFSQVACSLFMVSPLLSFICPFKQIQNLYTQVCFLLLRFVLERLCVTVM
The conditions noted are these: protein: recombinant; tags: N-terminal GST; dsDNA, one strand shown. In a few lines: as §1

A further assay has as its target T10, ETV2 (Homo sapiens, UniProt O00321 1-342).
T10 sequence: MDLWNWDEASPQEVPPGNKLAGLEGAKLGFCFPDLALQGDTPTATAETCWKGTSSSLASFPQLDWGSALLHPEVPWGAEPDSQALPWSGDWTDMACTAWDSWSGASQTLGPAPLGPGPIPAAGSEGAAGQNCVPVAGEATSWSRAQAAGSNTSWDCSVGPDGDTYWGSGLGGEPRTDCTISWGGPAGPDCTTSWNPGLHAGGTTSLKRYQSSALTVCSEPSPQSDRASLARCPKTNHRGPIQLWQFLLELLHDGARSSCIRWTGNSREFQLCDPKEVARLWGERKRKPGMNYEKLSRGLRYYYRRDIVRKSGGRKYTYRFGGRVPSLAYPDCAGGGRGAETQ
The note with it: protein: recombinant; tags: N-terminal GST; dsDNA, one strand shown. In a few lines:
as §1

The target of a further assay is T11, ELF3 (Homo sapiens, UniProt P78545 1-371).
T11 sequence: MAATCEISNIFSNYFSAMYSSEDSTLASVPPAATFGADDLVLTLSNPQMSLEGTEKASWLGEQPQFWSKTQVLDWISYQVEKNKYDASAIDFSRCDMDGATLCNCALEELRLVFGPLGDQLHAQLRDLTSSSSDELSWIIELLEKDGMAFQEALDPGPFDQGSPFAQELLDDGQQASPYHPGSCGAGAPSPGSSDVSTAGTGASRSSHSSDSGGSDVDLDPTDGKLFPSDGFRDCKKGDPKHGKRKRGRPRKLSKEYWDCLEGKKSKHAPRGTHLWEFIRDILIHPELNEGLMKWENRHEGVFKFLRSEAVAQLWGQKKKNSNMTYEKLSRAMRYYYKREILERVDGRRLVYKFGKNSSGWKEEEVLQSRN
The conditions noted are these: protein: recombinant; tags: N-terminal GST; dsDNA, one strand shown. An outline of the steps: as §1

In another assay the target is CRX (Homo sapiens, UniProt O43186 1-299). The note with it: protein: recombinant; tags: N-terminal GST; dsDNA, one strand shown. An outline of the steps: as §1
The target of a further assay is ETV1 (Homo sapiens, UniProt P50549 1-477). The note with it: protein: recombinant; tags: N-terminal GST; dsDNA, one strand shown. An outline of the steps: as §1
Sequence of ETV1 (P50549 whole entry): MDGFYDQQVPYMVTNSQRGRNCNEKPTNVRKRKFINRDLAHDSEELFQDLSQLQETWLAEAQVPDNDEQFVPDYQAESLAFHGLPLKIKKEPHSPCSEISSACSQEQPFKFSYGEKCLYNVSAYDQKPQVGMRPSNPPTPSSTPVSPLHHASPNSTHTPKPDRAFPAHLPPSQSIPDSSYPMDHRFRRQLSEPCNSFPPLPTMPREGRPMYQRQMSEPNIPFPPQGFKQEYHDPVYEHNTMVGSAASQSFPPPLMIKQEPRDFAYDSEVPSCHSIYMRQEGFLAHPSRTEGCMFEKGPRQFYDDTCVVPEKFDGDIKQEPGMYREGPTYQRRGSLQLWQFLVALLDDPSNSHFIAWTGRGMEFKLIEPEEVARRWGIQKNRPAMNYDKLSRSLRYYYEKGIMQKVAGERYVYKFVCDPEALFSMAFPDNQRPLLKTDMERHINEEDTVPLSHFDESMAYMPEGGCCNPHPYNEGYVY

Sequence of ETV5 (P41161 whole entry): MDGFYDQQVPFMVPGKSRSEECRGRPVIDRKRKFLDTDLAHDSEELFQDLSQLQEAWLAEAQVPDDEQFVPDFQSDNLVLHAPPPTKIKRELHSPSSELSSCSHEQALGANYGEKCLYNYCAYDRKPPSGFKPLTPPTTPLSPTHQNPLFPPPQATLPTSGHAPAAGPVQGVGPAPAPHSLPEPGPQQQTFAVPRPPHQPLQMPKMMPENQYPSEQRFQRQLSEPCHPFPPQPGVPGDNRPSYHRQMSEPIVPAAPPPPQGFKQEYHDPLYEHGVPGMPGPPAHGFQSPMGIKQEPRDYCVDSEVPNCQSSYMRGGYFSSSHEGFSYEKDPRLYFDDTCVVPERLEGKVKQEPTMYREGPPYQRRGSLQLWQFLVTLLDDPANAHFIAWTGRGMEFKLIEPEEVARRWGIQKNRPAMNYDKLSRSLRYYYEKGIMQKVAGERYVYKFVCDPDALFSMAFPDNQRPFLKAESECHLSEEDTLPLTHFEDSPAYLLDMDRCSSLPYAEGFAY
Sequence of ELF1 (P32519 whole entry): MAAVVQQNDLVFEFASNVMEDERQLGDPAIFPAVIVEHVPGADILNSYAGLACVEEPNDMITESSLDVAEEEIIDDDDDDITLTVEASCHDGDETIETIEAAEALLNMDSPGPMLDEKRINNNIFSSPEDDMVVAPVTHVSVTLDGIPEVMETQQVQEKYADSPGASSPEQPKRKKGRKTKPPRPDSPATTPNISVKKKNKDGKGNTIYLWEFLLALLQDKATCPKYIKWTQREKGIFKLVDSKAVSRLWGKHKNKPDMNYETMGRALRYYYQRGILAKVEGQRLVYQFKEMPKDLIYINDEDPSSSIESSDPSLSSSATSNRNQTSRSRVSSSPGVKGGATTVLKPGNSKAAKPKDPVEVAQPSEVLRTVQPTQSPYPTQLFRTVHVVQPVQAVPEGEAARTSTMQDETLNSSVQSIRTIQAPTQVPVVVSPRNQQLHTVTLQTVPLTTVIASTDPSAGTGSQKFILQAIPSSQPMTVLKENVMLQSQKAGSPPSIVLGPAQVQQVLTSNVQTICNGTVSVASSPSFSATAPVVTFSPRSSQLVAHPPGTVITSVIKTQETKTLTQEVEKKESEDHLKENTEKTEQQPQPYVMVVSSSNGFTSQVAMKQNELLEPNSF
Sequence of SPIB (Q01892 whole entry): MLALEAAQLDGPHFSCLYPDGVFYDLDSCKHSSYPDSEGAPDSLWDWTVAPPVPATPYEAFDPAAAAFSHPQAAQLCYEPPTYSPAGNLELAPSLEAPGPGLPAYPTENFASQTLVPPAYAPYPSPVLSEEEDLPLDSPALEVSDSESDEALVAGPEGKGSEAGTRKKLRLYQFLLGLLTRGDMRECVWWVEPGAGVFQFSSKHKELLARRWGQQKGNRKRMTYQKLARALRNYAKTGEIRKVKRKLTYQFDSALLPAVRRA
Sequence of HSF1 (Q00613 whole entry): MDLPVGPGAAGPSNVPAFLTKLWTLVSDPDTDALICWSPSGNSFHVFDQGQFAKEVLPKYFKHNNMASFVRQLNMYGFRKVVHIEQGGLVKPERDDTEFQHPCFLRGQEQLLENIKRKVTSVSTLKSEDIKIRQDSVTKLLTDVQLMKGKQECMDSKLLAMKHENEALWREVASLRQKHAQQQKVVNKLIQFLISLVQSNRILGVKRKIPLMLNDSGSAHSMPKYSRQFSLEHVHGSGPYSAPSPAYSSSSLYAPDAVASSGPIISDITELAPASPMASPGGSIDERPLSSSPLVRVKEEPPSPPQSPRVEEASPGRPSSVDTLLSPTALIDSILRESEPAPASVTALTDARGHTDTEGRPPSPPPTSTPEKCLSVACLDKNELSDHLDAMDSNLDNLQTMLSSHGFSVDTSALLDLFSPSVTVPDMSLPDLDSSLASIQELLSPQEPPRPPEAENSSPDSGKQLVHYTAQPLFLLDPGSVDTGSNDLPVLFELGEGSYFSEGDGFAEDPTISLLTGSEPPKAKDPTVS
Sequence of ELF4 (Q99607 whole entry): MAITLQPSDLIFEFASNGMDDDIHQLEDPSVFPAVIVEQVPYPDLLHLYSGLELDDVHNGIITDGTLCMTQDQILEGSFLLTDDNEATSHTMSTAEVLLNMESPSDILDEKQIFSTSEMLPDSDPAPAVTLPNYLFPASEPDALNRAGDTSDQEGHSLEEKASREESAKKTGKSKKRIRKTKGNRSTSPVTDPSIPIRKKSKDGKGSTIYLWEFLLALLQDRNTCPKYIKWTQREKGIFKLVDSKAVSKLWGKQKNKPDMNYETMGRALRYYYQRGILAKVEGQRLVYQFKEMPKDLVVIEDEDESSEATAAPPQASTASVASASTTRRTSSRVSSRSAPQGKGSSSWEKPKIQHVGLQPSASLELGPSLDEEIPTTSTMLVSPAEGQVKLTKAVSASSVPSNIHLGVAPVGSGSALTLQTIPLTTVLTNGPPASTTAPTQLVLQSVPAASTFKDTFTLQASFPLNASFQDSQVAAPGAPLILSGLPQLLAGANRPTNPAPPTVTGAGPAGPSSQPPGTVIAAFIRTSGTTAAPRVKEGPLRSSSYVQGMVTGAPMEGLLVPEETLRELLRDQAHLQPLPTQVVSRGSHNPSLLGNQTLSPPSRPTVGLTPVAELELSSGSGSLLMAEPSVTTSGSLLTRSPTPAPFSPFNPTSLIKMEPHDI
Sequence of CRX (O43186 whole entry): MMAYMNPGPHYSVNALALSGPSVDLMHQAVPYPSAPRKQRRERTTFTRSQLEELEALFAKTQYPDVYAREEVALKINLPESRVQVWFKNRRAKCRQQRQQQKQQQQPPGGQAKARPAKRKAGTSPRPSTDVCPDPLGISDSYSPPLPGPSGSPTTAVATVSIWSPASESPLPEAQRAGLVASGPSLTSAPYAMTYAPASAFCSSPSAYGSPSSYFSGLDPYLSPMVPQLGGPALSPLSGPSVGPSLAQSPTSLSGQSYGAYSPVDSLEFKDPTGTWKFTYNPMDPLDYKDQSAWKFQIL

Consider TGGTAT, for which the binding signal with FLI1 was 1.41 fold enrichment (6-mer frequency, TF over GST control); in the assay with ELK1 it was 1.45 fold enrichment (6-mer frequency, TF over GST control); in the assay with GABPA, 1.29 fold enrichment (6-mer frequency, TF over GST control); in the assay with ERG it was 1.31 fold enrichment (6-mer frequency, TF over GST control); with ELF1, 1.39 fold enrichment (6-mer frequency, TF over GST control); in the assay with EHF, 1.32 fold enrichment (6-mer frequency, TF over GST control). For the same sequence, the binding signal was 1.39 fold enrichment (6-mer frequency, TF over GST control) with SPI1; 1.37 fold enrichment (6-mer frequency, TF over GST control) with SPIB; 1.24 fold enrichment (6-mer frequency, TF over GST control) with ELK3; 1.26 fold enrichment (6-mer frequency, TF over GST control) with FEV; 1.37 fold enrichment (6-mer frequency, TF over GST control) with ETV5; 1.35 fold enrichment (6-mer frequency, TF over GST control) with HSF1. The binding signal with SPIC is 1.39 fold enrichment (6-mer frequency, TF over GST control); with ELF4, 1.42 fold enrichment (6-mer frequency, TF over GST control); with ELK4, 1.47 fold enrichment (6-mer frequency, TF over GST control); with ETV2 it was 1.33 fold enrichment (6-mer frequency, TF over GST control); with ELF3 it was 1.45 fold enrichment (6-mer frequency, TF over GST control); with CRX, 1.39 fold enrichment (6-mer frequency, TF over GST control). In addition, in the assay with ETV1, the binding signal is 1.37 fold enrichment (6-mer frequency, TF over GST control).
